Growth data for 22 compounds are collected here from PubChem BioAssay (NCI).

Holding throughout (test): NCI-60 one-dose screen, 48 h (100 = growth as untreated, 0 = no growth, -100 = all killed)
Common to all, as to settings: 10 µM unless noted

Test [1] relates to SK-MEL-2 melanoma.
For test [2], the system named is EKVX NSCLC.
Test [3] has as its system SN12C renal.
The subject of test [4] is UO-31 renal.
For test [5], the system named is TK-10 renal.
For test [6], the system named is ACHN renal.
Test [7] deals with A498 renal.
Test [8] relates to CCRF-CEM leukemia.
In test [9] the test system is MOLT-4 leukemia.
The subject of test [10] is SR leukemia.

About 83,000 compounds went through this panel and 20% of them were active in at least one assay; those are over-represented in the sample as a whole.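 Values shown are percent growth following 48 h exposure of cells in 96-well plates to a single concentration of compound; below 10 was considered active.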 Unmarked numbers belong to inactive results. Activity calls are given as the source filed them.

With `Nc1ccccc1NS(=O)(=O)c1ccc(Cl)cc1`, the growth in test [1] was 93.7%; in [2], 98.4%; in [3], 103%; in test [4], 83.9%; in test [5] it was 90.8%; in [6], 94.8%. Moreover, the growth in test [7] was 81.5%; in test [8] it was 96.6%; in [9], 97.1%; in test [10] it was 89.6%.

For `Nc1c(C(=O)Nc2cccc3ccccc23)sc2nc3c(cc12)CCCCCC3`, the growth in test [1] was 5.93% (active); in [2], 41.6%; in [3], 46%; in test [4] it was 55%; in test [5] it was 55.3%; in [6], 57.4%. The growth in test [7] is -4.7% (active); in [8] it was 11.2%; in [9], 21%; in test [10], 19.1%.

As to `OCCNc1nc(NCCO)nc(Nc2ccc(C3=NN(c4ccc(Cl)cc4)C(c4ccc(Cl)cc4)C3)cc2)n1` (stereo not given), the growth in test [1] was 52%; in test [2], 65%; in test [3] it was 80.1%; in [4], 45.5%; in test [5], 87.6%; in test [6], 51.1%. Further, the growth in [7] was 85.7%; in test [8], 25.1%; in [9], 29.4%; in test [10], 25.5%.

Regarding `CC1=C/C(=N\N=C2/C=C(C)CC(C)(C)C2)CC(C)(C)C1`, the growth is 107% in test [1]; 108% in test [2]; 108% in [3]; 83.7% in test [4]; 95.2% in test [5]; 110% in test [6]. For the same compound, the growth was 94.4% in test [7], 97.9% in test [8], 96.3% in test [9] and 97.3% in [10].

For `CCCCCOC(=O)c1ccccc1O`, the growth in [1] is 111%; in test [2], 94.2%; in [3], 105%; in [4] it was 91.2%; in test [5], 99.5%; in [6] it was 107%. The growth is 102% in test [7], 99.5% in test [8], 97% in test [9] and 85.1% in test [10].

As to `COc1cc(NC(=O)Nc2cnc(Nc3ccc(N4CCOCC4)cc3)nc2Oc2ccc(F)cc2)cc(OC)c1`, the growth in test [1] is 101%; in test [2], 108%; in test [3] it was 61.8%; in test [4], 93%; in [5], 116%; in test [6], 99.9%. Besides, the growth was 102% in test [7], 92.9% in test [8], 77.2% in [9] and 66.2% in [10].

On to `COc1cc(-c2csc(NC(=O)Nc3cc(Cl)cc(Cl)c3)n2)cc(OC)c1OC`, for which the growth was 75.2% in test [1]; 1.71% (active) in test [2]; -84% (active) in [3]; -66% (active) in [4]; -68.9% (active) in test [5]; -33% (active) in test [6]. Further, the growth in test [7] is -25.9% (active); in [8], 13.5%; in [9] it was 16.3%; in test [10] it was -4.59% (active).

As for `CCCNc1nc(C)[nH]c(=O)c1S`, the growth in test [1] is 95.6%; in test [2], 120%; in test [3], 186%; in test [4], 90.8%; in [5] it was 135%; in test [6] it was 94.7%. Further, the growth was 180% in [7], 106% in test [8], 96.3% in test [9] and 101% in test [10].

As to `O=C(Nc1nc(-c2ccccc2)cs1)c1cc(-c2ccc(Br)cc2)nc2ccccc12`, the growth in test [1] is 67%; in test [2] it was 41.2%; in test [3], 54.9%; in test [4], 17.2%; in test [5], 63.2%; in [6], 55.4%. In addition, the growth in test [7] is -55.9% (active); in [8] it was 20.9%; in test [9], 24%; in test [10], 19.5%.

Take `NC(=O)CN1C(=O)c2ccccc2C1=O`: the growth was 108% in test [1]; 104% in [2]; 97.7% in test [3]; 90.4% in test [4]; 103% in test [5]; 105% in test [6]. In addition, the growth was 92% in test [7], 96.6% in test [8], 99.1% in [9] and 87.8% in test [10].

For the compound `CC[C@]12C=CCN3CC[C@@]4(c5ccc(OC)cc5N(C)[C@H]4[C@@](O)(C(=O)OC)[C@@H]1OC(=O)CCC(=O)O[C@H]1CC[C@H]4[C@@H]5CC[C@H]6CC(=O)CC[C@]6(C)[C@H]5CC[C@]14C)[C@@H]32`, the growth in test [1] was 8.52% (active); in test [2], 21.2%; in test [3], 24.8%; in test [4] it was 13.3%; in test [5], 21.2%; in test [6], 19.1%. Besides, the growth in [7] was 12.3%; in test [8] it was 7.55% (active); in [9] it was 1.58% (active); in [10], -10.4% (active).

`CC(=O)O[C@@H]1C[C@]2(C)[C@H]3[C@H](O)C[C@@H]4C5=CC(C)(C)CC[C@]5(C)CC[C@@]4(C)[C@]3(C)CC[C@H]2C(C)(C)[C@H]1O`: the growth is 107% in [1]; 96.5% in test [2]; 99.9% in test [3]; 84.1% in test [4]; 104% in test [5]; 102% in [6]. The growth is 119% in [7], 106% in test [8], 87.1% in [9] and 87.1% in test [10].

`CN(C)CCCn1c2c(c3cc(-c4ccco4)ccc3c1=O)C(=O)c1ccccc1-2`: the growth in test [1] was 117%; in test [2], 81.4%; in [3] it was 51.9%; in [4] it was 51.6%; in [5] it was 66.3%; in [6] it was 48.5%. Besides, the growth was 93.7% in test [7], 36.2% in test [8], 10.9% in test [9] and -40.2% (active) in test [10].

In the case of `C=C1C(=O)O[C@H]2[C@H]1CC/C(COC(=O)CCCCCCC(=O)OC/C1=C/CC[C@@]3(C)O[C@H]3[C@H]3OC(=O)C(=C)[C@@H]3CC1)=C\CC[C@@]1(C)O[C@@H]21`, the growth in test [1] is 84.6%; in test [2], 24.6%; in [3], 6.29% (active); in test [4], -21.8% (active); in [5], -5.79% (active); in test [6] it was -38.6% (active). For the same compound, the growth in test [7] is 96.3%; in [8], 4.54% (active); in test [9], 2.4% (active); in test [10], -2.74% (active).

For the compound `COc1cccc(C(=O)OCCn2nc3c4c(cccc42)C(=O)c2ccccc2-3)c1O`, the growth in [1] is 78.7%; in test [2] it was 56.1%; in [3] it was 41.5%; in [4], 62.6%; in test [5] it was 85.5%; in [6], 56.6%. Also, the growth is 81.7% in [7], 18.3% in test [8], 29.7% in [9] and 21.2% in test [10].

On to `O=[N+]([O-])c1cccc(CN(Cc2cccc([N+](=O)[O-])c2O)c2ccccc2)c1O`, for which the growth is 84.7% in [1]; 77.3% in [2]; 80.6% in test [3]; 39.6% in test [4]; 89.7% in [5]; 74.6% in test [6]. The growth in [7] is 65.5%; in test [8], 67.8%; in [9], 64.6%; in test [10], 55.8%.

In the case of `C=C1C(=O)O[C@H]2[C@H]1CC/C(COC(=O)CCCCCCCC(=O)OC/C1=C/CC[C@@]3(C)O[C@H]3[C@H]3OC(=O)C(=C)[C@@H]3CC1)=C\CC[C@@]1(C)O[C@@H]21`, the growth was 59.9% in test [1]; 18.5% in test [2]; 4.85% (active) in test [3]; -22.1% (active) in test [4]; 3.41% (active) in [5]; -24.8% (active) in test [6]. Moreover, the growth is 109% in [7], 5.92% (active) in test [8], 2.39% (active) in [9] and 0.728% (active) in test [10].

As for `Nc1c(C(=O)c2ccccc2)sc2nc(-c3cc4ccccc4o3)cc(-c3ccc(Cl)cc3)c12`, the growth is 84.1% in test [1]; 103% in test [2]; 165% in [3]; 79.1% in test [4]; 137% in [5]; 82.9% in test [6]. For the same compound, the growth in test [7] is 199%; in test [8], 105%; in test [9] it was 101%; in test [10] it was 108%.

`CC(C)(C)CC(C)(C)Cc1ccc(OCCOCC[N+](C)(C)Cc2ccccc2)cc1`: the growth in [1] is 28.4%; in [2] it was 74.7%; in test [3], 8.79% (active); in test [4] it was 97.1%; in test [5] it was 49.4%; in [6], 97.4%. The growth was 63.8% in [7], 10% in test [8], 7.43% (active) in [9] and -27.8% (active) in test [10].

On to `CCOC(=O)c1c(C)nc2c(c1N)/C(=C/c1ccc[nH]1)C(=O)N2Cc1ccc(C(F)(F)F)cc1`, for which the growth is 75.5% in [1]; 53.7% in test [2]; 49.4% in [3]; 35.4% in test [4]; 49.3% in test [5]; 26.1% in test [6]. The growth in test [7] is 57.5%; in test [8], 75%; in [9], 78.4%; in test [10] it was 62.5%.

For `Cc1nccc2c3ccc(OCc4cn(-c5ccc(Cl)cc5)nn4)cc3n(CC(C)C)c12`, the growth in test [1] is 20.7%; in test [2] it was 40.8%; in test [3], 37.7%; in [4], 12.4%; in test [5], 13.7%; in [6], 34.8%. Besides, the growth in [7] is 22.6%; in test [8] it was 18%; in test [9], -11.1% (active); in test [10] it was -14.8% (active).

In the case of `N#CC1(C#N)C2=C(CCCC2)NC(c2c(F)cccc2Cl)C1(C#N)C#N` (stereo not given), the growth in [1] was 37.6%; in [2], 71.1%; in test [3], 72.1%; in test [4], 70%; in test [5] it was 99.8%; in test [6], 84%. The growth in test [7] is 51.3%; in test [8] it was 36.1%; in [9], 43.5%; in test [10], 30.1%.
